According to PubChem BioAssay AID2665 (Vanderbilt High Throughput Screening Facility, 2010):
Active and inactive are the calls of the source. The rule behind the calls is not given here.

Experiments:
[1] = biological target: Muscarinic acetylcholine receptor M5 (Homo sapiens) (UniProt P08912); test: M5 positive allosteric modulators, analog testing, SAR follow-up, CHO cells, calcium, ACh EC10, single 30 µM (AID 2665); settings: CHO hM5 calcium flux, ACh EC10 potentiation; at 30 µM; stronger effect = higher value;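 note: 100% = response to a maximal acetylcholine concentration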
[2] = biological target: Muscarinic acetylcholine receptor M1 (Rattus norvegicus) (UniProt P08482); test: as above; settings: rat M1 potentiation, CHO calcium; at 30 µM; stronger effect = higher value

Sequence of Muscarinic acetylcholine receptor M5 (Homo sapiens) (P08912 whole entry, looked up): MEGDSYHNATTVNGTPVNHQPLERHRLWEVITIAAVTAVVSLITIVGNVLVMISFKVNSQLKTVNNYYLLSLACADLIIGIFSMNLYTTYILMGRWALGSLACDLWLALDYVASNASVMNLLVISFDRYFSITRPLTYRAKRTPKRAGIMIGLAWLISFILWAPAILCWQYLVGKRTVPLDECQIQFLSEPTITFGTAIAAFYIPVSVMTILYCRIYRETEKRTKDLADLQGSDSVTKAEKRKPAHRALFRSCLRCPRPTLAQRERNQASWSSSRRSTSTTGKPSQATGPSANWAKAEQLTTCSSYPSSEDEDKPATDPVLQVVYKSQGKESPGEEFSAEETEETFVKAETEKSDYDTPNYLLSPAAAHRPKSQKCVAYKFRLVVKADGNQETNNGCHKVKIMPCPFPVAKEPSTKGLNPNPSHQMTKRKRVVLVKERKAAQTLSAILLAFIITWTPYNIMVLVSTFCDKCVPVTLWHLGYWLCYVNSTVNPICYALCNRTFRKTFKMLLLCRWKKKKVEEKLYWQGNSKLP

In the case of `COc1ccccc1-c1ccc(CN2C(=O)C(=O)c3cc(OC(F)(F)F)ccc32)cc1`, the % ACh max response [1] is reported as 72.6% (active).
`O=C1C(=O)N(Cc2ccc(-c3ccc(Cl)c(Cl)c3)cc2)c2ccccc21` was tested, and the % ACh max response [2] was 35.3% and the % ACh max response [1] was 56.3% (active).
`Cc1ccc2c(c1)C(=O)C(=O)N2Cc1ccc(OC(F)(F)F)cc1` was tested, and the % ACh max response [2] was 13.8% and the % ACh max response [1] was 18.9% (inactive).
For `O=C1C(=O)N(CCc2ccc(Br)cc2)c2ccc(OC(F)(F)F)cc21`, the % ACh max response [1] was 81.1% (active).
For `O=C1C(=O)N(Cc2ccc(-c3cc(F)ccc3F)cc2)c2ccc(OC(F)(F)F)cc21`, the % ACh max response [1] was 80.9% (active).
For `O=C1C(=O)N(Cc2ccc(F)cc2F)c2c(Cl)ccc(Cl)c21`, the % ACh max response [2] was 17.2% and the % ACh max response [1] was 19.1% (inactive).
With `O=C1C(=O)N(Cc2c(F)cccc2F)c2ccc(OC(F)(F)F)cc21` the % ACh max response [2] was 13.6% and the % ACh max response [1] was 29.8% (inactive).
For `O=C1C(=O)N(Cc2ccc(-c3ccc(Cl)nc3)cc2)c2ccc(OC(F)(F)F)cc21`, the % ACh max response [1] was 88.2% (active).
With `COc1ccc(CCN2C(=O)C(=O)c3cc(OC(F)(F)F)ccc32)cc1` the % ACh max response [1] was 88.3% (active).
With `Cc1ccc2c(c1)C(=O)C(=O)N2Cc1ccccc1C` the % ACh max response [2] was 20.2% and the % ACh max response [1] was 29.9% (inactive).
With `Cn1cc(-c2ccc(CN3C(=O)C(=O)c4cc(OC(F)(F)F)ccc43)cc2)cn1` the % ACh max response [1] was 86.8% (active).
With `O=C1C(=O)N(Cc2ccc(OC(F)(F)F)cc2)c2ccc(Cl)cc21` the % ACh max response [2] was 31.3% and the % ACh max response [1] was 47.1% (active).
For `O=C1C(=O)N(Cc2ccc(Br)cc2F)c2c(F)cccc21`, the % ACh max response [2] was 39.2% and the % ACh max response [1] was 46.3% (active).
In the case of `Cc1ccccc1CN1C(=O)C(=O)c2ccccc21`, the % ACh max response [2] is reported as 43.2% and the % ACh max response [1] is reported as 36.3% (active).
`O=C1C(=O)N(Cc2ccc(-c3ccc(Cl)c(Cl)c3)cc2)c2ccc(OC(F)(F)F)cc21` was tested, and the % ACh max response [1] was 73.5% (active).
